The supplement of paper PMC11624193, “Coupling cellular drug-target engagement to downstream pharmacology with CeTEAM” (Nature Communications, 2024)
Counter-ions that a name gives are not always drawn. Values without a mark were called inactive.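 How the source made its calls: active = log2 fold change beyond 2 SD from the library mean after excluding viability outliers; inactive = within 2 SD.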

Biological target: PARP1 L713F-nLuc biosensor (HCT116) (UniProt P09874)
Test: PARP1 L713F-nLuc/akaLuc ratio relative to DMSO control (biosensor stabilization) (fold change); higher = more PARP1 biosensor stabilization (target engagement / stabilizer), active = hit call of the paper
Conditions: stock concentration (mM; final µM = stock mM x 1): 10; 24 h

Sequence of PARP1 L713F-nLuc biosensor (HCT116) (P09874 whole entry L713F, looked up): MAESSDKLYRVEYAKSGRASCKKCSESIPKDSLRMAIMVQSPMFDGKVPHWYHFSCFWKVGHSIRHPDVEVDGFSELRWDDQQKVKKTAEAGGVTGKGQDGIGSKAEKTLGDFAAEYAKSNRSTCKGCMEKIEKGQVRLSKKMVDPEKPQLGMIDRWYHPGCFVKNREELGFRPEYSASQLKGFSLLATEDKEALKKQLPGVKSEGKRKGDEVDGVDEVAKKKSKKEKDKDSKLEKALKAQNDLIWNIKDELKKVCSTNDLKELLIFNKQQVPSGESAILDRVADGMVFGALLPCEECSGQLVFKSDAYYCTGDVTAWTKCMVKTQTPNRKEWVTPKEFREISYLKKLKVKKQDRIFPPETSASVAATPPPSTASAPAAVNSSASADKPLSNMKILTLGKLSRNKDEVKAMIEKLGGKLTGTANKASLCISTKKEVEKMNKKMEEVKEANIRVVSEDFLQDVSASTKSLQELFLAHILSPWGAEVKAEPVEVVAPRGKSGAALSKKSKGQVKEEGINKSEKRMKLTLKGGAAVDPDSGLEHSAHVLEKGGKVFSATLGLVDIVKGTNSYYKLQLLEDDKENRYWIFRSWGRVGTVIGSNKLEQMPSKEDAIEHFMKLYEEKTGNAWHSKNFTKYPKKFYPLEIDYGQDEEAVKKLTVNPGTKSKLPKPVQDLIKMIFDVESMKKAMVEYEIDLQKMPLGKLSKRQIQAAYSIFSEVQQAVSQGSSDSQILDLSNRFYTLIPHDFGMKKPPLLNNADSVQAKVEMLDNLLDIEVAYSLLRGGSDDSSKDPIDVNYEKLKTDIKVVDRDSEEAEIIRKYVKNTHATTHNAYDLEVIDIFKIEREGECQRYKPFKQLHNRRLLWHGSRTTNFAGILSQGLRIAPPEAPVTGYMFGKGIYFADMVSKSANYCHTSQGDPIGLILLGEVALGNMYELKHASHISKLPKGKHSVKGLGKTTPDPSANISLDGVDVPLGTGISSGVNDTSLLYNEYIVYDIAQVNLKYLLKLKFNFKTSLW

Structure (SMILES) | PARP1 L713F-nLuc/akaLuc ratio
Cc1ncc(F)c(Nc2n[nH]c3c2CN(C(=O)N2C[C@@H](C)N(CC4CCOCC4)C[C@@H]2C)C3(C)C)n1 | 1.25
c1cc(-c2cnn3cc(-c4ccc(OCCN5CCCCC5)cc4)cnc23)ccn1 [Dorsomorphin (dihydrochloride)] | 1.8
CC(C)(O)CNc1nc(Nc2ccnc(C(F)(F)F)c2)nc(-c2cccc(C(F)(F)F)n2)n1 [Enasidenib (AG-221)] | 1.96
O=C1CCc2c(ccc3ccccc23)O1 [Splitomicin] | 0.895
CN(C)C(=O)/C(C#N)=C/c1ccc(-c2nc3cnc4[nH]ccc4c3n2C2CCCCC2)o1 | 1.08
C[C@H](Nc1ncnc2[nH]cnc12)c1cc2ccc(F)cc2nc1-c1ccccn1 | 0.767
COc1cc(OC)c(/C=C/S(=O)(=O)Cc2ccc(OC)c(NCC(=O)O)c2)c(OC)c1 | 0.583
O=C(O)CC1CC(c2ccccc2)=NO1 (stereo not drawn) | 1.72
CC(=O)O[C@H]1C(=O)[C@@]2(C)[C@H]([C@H](OC(=O)c3ccccc3)[C@]3(O)C[C@H](OC(=O)[C@H](O)[C@@H](NC(=O)c4ccccc4)c4ccccc4)C(C)=C1C3(C)C)[C@]1(OC(C)=O)CO[C@@H]1C[C@@H]2O [Paclitaxel] | 2.97 (active)
CCc1cncnc1N1CCN(Cc2nc3ccc(C(F)(F)F)cc3[nH]2)CC1 | 0.681
COc1cc2ccc(=O)oc2cc1O[C@@H]1O[C@H](CO)[C@@H](O)[C@H](O)[C@H]1O [Scopolin] | 1.04
O=c1[nH]c(=O)n([C@H]2C[C@H](O)[C@@H](CO)O2)cc1C(F)(F)F [Trifluridine] | 0.548
CC(CCc1ccccn1)(CCc1ccccn1)C(=O)c1ccccc1 | 1.27
CCN(c1cc(-c2ccc(CN3CCOCC3)cc2)cc(C(=O)NCc2c(C)cc(C)[nH]c2=O)c1C)C1CCOCC1 [Tazemetostat (hydrobromide)] | 0.726
CCOC(=O)c1ccnc(CNCC(=O)N(CC)CCN(C)C)c1 | 2.92 (active)
CC1(C)NC(=O)N(c2ccc([N+](=O)[O-])c(C(F)(F)F)c2)C1=O [Nilutamide] | 0.772
COc1cc(OC)cc(-c2noc(N3CCN(C)C4(CCN(c5ccnc(C)c5)CC4)C3)n2)c1 | 0.971

Structure (SMILES) | PARP1 L713F-nLuc/akaLuc ratio
CC/C(=C(\c1ccccc1)c1ccc(OCCNC)cc1)c1ccccc1 [N-Desmethyltamoxifen (hydrochloride)] | 0.968
CCS(=O)(=O)N1CC(CC#N)(n2cc(-c3ncnc4[nH]ccc34)cn2)C1 [Baricitinib] | 0.881
CN1CCN(c2ccc3nc(-c4ccc5nc(-c6cccc(OCCCC(=O)NCCCN=[N+]=[N-])c6)[nH]c5c4)[nH]c3c2)CC1 [Targapremir-210] | 1.46
CCCCCC1CC1CC1CC1CCCCCCCC(=O)O (stereo not drawn) | 1.14
CC(=O)NCC(=O)N1[C@@H]2CC[C@H]1c1ccc(Nc3ncc(C(F)(F)F)c(NC4CCC4)n3)cc12 | 1.27
COc1ccc(C(NC(=O)c2cnc(-c3cccnn3)[nH]c2=O)c2ccc(OC)cc2)cc1 | 0.884
C/C(=N\NC(=O)c1cccc(S(=O)(=O)N2CCOCC2)c1)c1cc(Cl)ccc1O | 0.495
O=C(/C=C/N1C[C@H]2C[C@@H]1CN2c1ccccn1)c1ccccc1O | 1.3
O=C(Nc1cc(Cl)cc(Cl)c1)Nc1cc(Cl)cc(Cl)c1 | 1.29
Clc1ccc(C(c2ccccc2Cl)C(Cl)Cl)cc1 (stereo not drawn) [Mitotane] | 0.67
COc1cc2c(NC3CCN(C)CC3)nc(N3CCCN(C)CC3)nc2cc1OCCOCCN(C)C | 1.43
COc1ccc(Cn2ccc3ccc(C(=O)NO)cc32)cc1 | 1.04
Cn1cc(C(=O)Nc2ccc([C@@H]3C[C@H]3NCC3CC3)cc2)cn1 | 0.949
CN(C)Cc1ccc(-c2nc3cccc4c3n2CCNC4=O)cc1 | 8.09 (active)
Cn1cc(C2=C(c3c4n(c5ccccc35)CCC(CN)C4)C(=O)NC2=O)c2ccccc21 (stereo not drawn) [Bisindolylmaleimide X (hydrochloride)] | 0.725
N#CC[C@H](C1CCCC1)n1cc(-c2ncnc3[nH]ccc23)cn1 [Ruxolitinib (S enantiomer)] | 1.63
